Screens from PubChem BioAssay.
Only some compounds are listed: those with a hit (about 3.7% of all), similar ones and a draw of the others.
Sm TGR inh: inhibitors of Schistosoma mansoni thioredoxin glutathione reductase; 3% of 360,000 active; Q962Y6; purified TGR, DTNB reduction, TNB absorbance 405 nm; Potency, µM (series often up to 114 µM), actives largely listed as inhibitors; further: nearly all actives have a fitted effect of over 60% in size
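First, TGR (20 nM dispensed) and NADPH were mixed with compound. Second, a 15 min room-temperature incubation followed. Third, further NADPH and then DTNB were added to start the reaction. Finally, TNB absorbance was monitored kinetically.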
FMDV antiviral: antivirals against foot and mouth disease virus; AID 1159524; Potency, µM (top dose mostly 57.9 µM), most hits filed as inhibitors; 1.2% of 410,000 active; FMDV antiviral cell-based qHTS; calls by dose curve; tested in HEK293T cells; further: read-out not given here; nearly all actives have a fitted effect of over 45% in size
RE007 growth inh: less growth of the S. pombe RE007 Vpr strain | S. pombe RE007 Vpr strain, BacTiter-Glo ATP luminescence, 24 h | Potency, µM (top dose mostly 92.2 µM), most hits filed as inhibitors | 0.21% of 360,000 active | AID 651644; active means well fitted falling curve with a large enough effect; inconclusive means small, poorly fitted or top-dose-only effect; inactive means no such curve, though single readings can be large or run the other way; further: nearly all actives have a fitted effect of over 50% in size
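Fission yeast RE007 carrying one integrated HIV-1 vpr copy, seeded at OD 0.01 in PMG+AL medium with 23 nL pinned compound. Grown 24 h at 30 degrees; viability read by BacTiter-Glo luminescence after 5 min.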
TbPYK inhibitor: blocks Trypanosoma brucei pyruvate kinase; TbPYK enzyme, Kinase-Glo Plus ATP luminescence, 45 min; Q57TT1; Potency, µM (titrated, usually from 76.8 µM), actives largely listed as inhibitors; 0.12% of 410,000 active; AID 624173; further: nearly all actives have a fitted effect of over 50% in size
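ADP (130 uM final) triggers the TbPYK reaction after compound addition; incubation is 45 min at room temperature. Kinase-Glo Plus is then added and luminescence imaged. Normalized data are fitted to concentration-effect curves.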
Of the large screens only hits and unclear results are named; the others gave an inactive call; ! = not active in a repeat. Unless noted, the call rests on the fitted dose curve; in most records, active means well fitted curve in the direction sought with a large enough effect; inconclusive means small, poorly fitted or top-dose-only effect, or another doubt; inactive means no such curve, though single readings can be large; an effect the other way counts as inactive or inconclusive.

Cc1ccccc1-n1c(O)c(/C=C2/C(c3ccccc3)=Nc3ccccc32)c(=O)[nH]c1=O	FMDV antiviral 22.4µM, RE007 growth inh inconclusive
CC(C)NC(=O)N1CCC2(CC1)CCN(C(=O)c1cc(C(F)(F)F)cc(C(F)(F)F)c1)CC2	none (no result: Sm TGR inh, RE007 growth inh)
CCn1c(Cc2ccccc2)n[nH]c1=S	TbPYK inhibitor inconclusive
COC(=O)[C@@H]1CCCN1C(=O)CCc1nnc(CCc2c[nH]c3ccccc23)o1	none
O=C(NC(=S)/C(=C1\CCCCCN1)[N+](=O)[O-])c1ccccc1	FMDV antiviral 12.6µM (no result: Sm TGR inh)
Cn1cc(-c2nc3cnc(Oc4cccc(Cl)c4)nc3n(CCC#N)c2=O)c2ccccc21	none (no result: Sm TGR inh, RE007 growth inh)
COc1cc(C(=O)O/N=C2/C=C(C)C(=O)C=C2C)cc(OC)c1OC	none
COc1cccc(CNC(=O)CCCN2C(=O)CCn3nc(-c4cccn4C)cc32)c1	none (no result: RE007 growth inh)
Cc1cccc(-c2nc(CS(=O)CC(=O)NC3CCCCC3)c(C)o2)c1 (stereo not drawn)	Sm TGR inh 56µM
Cc1c(C(=O)NCc2ccco2)cnn1-c1ncc2c(n1)-c1ccccc1CC2	none (no result: Sm TGR inh, RE007 growth inh, TbPYK inhibitor)
O=C(CCSc1nc(-c2ccco2)cc(C(F)(F)F)n1)N1CCCc2ccccc21	Sm TGR inh 39.8µM, FMDV antiviral inconclusive
Cc1nc(NCc2cnn(C)c2C)sc1-c1ccn(CC2COc3ccccc3O2)n1 (stereo not drawn)	none (no result: Sm TGR inh, RE007 growth inh, TbPYK inhibitor)
COCCNC(=S)Nc1ccc2nc(N3CCOCC3)cc(C)c2c1	Sm TGR inh 44.7µM
O=C(C1=NN[C@@H]2C(=O)N(c3cccc(F)c3)C(=O)[C@H]12)c1cnccn1	Sm TGR inh 3.2µM
COc1ccc(-c2ccc(NS(=O)(=O)c3ccc(C(C)=O)cc3)cc2)nn1	none (no result: RE007 growth inh)
CCOC(=O)c1c(C)[nH]c(C)c1S(=O)(=O)N(C)CC(=O)N1CCN(c2ccccc2OC)CC1	none (no result: RE007 growth inh)
CCc1ccc(S(=O)(=O)Nc2cc(SCC(=O)O)c(O)c3ccccc23)cc1	Sm TGR inh 6.3µM, FMDV antiviral inconclusive, TbPYK inhibitor inconclusive
CCCC(=O)N1CCCC(c2cc(C(=O)Nc3ccccc3)no2)C1 (stereo not drawn)	FMDV antiviral 20µM, TbPYK inhibitor inconclusive (no result: Sm TGR inh)
S=c1[nH]c(-c2ccccc2)cn1-c1ccccc1	TbPYK inhibitor inconclusive
Cc1ccc(C)c(S(=O)(=O)Nc2cc(SCC(=O)O)c(O)c3ccccc23)c1	Sm TGR inh 3.5µM, FMDV antiviral inconclusive, TbPYK inhibitor 16µM
O=S(=O)(Nc1cc(Sc2cccc3cccnc23)c(O)c2ccccc12)c1ccccc1	Sm TGR inh 3.5µM (no result: FMDV antiviral, RE007 growth inh, TbPYK inhibitor)
Cc1ccccc1-c1ccc(CN2CCc3nnc(CNC(=O)c4ccccn4)n3CC2)cc1	none (no result: Sm TGR inh, RE007 growth inh, TbPYK inhibitor)
Cn1c(O)c(C(=Nc2ccccc2)SCc2ccc(Cl)cc2)c(=O)n(C)c1=O	Sm TGR inh 20µM
O=C1/C(=C/c2ccco2)CCC1C1CCCC1 (stereo not drawn)	Sm TGR inh 50µM
O=C(Nc1ccc(C(F)(F)F)cc1)C(Cc1ccccc1)n1cccc1 (stereo not drawn)	FMDV antiviral inconclusive (no result: RE007 growth inh)
CNc1ccc(Br)cc(C(=O)/C=C/c2ccc(OC)cc2)c1=O	Sm TGR inh 11.2µM, FMDV antiviral 15.8µM
Cc1ccc2cc(COC(=O)c3ccco3)c(=O)[nH]c2c1	Sm TGR inh 44.7µM
Cc1cccc(N2CCN(C(=O)c3noc4c3COc3ccc(C)cc3-4)CC2C)c1 (stereo not drawn)	Sm TGR inh 5.6µM!
CCOC(=O)c1ccc(NC(=O)Nc2ccc3snnc3c2)cc1	none (no result: RE007 growth inh)
COc1cc(CNc2nc(C)c([N+](=O)[O-])c(C)c2C#N)cc(OC)c1OC	FMDV antiviral 25.1µM
CCOc1cc(/C=C2\CN(C)C/C(=C\c3ccc(O)c(OCC)c3)C2=O)ccc1O	Sm TGR inh 12.6µM, FMDV antiviral 17.8µM
COc1ccccc1N(C)S(=O)(=O)c1ccc(C)c(C(=O)NC(C)c2ccccn2)c1 (stereo not drawn)	none
CCC1Sc2ccc(S(=O)(=O)CCC(=O)NCc3ccc(C)o3)cc2NC1=O (stereo not drawn)	Sm TGR inh 28µM
COc1ccc(CN(C)Cc2c(O)ccc3ccccc23)cc1	Sm TGR inh 3.2µM
O=C1S/C(=C\c2ccc(N3CCOCC3)o2)C(=O)N1c1ccccc1	Sm TGR inh inconclusive, TbPYK inhibitor 28µM
CCC(=O)c1cn(CC(=O)Nc2ccccc2)c2ccccc12	none
Cc1ccc(NN2C(=O)C=C(c3ccccc3)C2=O)cc1	Sm TGR inh inconclusive, FMDV antiviral 20µM, RE007 growth inh inconclusive, TbPYK inhibitor inconclusive
C=CCn1c(SCC(=O)NCCCC)nc2scc(-c3ccco3)c2c1=O	Sm TGR inh 14.1µM
Cc1ccc(-n2c(SCC(N)=O)nc3c(c2=O)C2(CCCC2)Cc2ccccc2-3)cc1	FMDV antiviral 22µM
O=C(Nc1ccccc1)c1cc(C2CCCN(C(=O)c3ccccc3)C2)on1 (stereo not drawn)	none (no result: Sm TGR inh)
O=C(CCn1c(=O)c2cccn2c2cccnc21)Nc1ccccc1C(F)(F)F	none (no result: RE007 growth inh)
O=C1NC(=S)N(c2ccccc2F)C(=O)/C1=C\c1cccs1	Sm TGR inh 7.9µM, FMDV antiviral 32µM
O=C(/C=C/c1ccccc1)Nc1sc2c(c1C(=O)O)CCC2	Sm TGR inh inconclusive
CCN(CC)S(=O)(=O)c1ccc2oc(C(=O)NCc3ccccc3OC)c(C)c2c1	none (no result: RE007 growth inh)
O=C(Nc1ccccc1N1CCCC1)c1ccco1	Sm TGR inh inconclusive
COc1ccc(CCN(C)Cc2c(O)ccc3cc(Br)ccc23)cc1OC	Sm TGR inh 3.98µM, FMDV antiviral inconclusive
CCN(CC)CCCNC(=O)c1[nH]c2ccccc2c1Sc1ccc(Cl)cc1	Sm TGR inh 5µM
Cc1cc2cc(CNC(=O)c3ccc(Br)o3)ccc2n1C	Sm TGR inh 14µM
O=C(NCC1CCN(Cc2ccc(F)cc2)CC1)C1CCCN(c2ncnc3c2nc2n3CCCCC2)C1 (stereo not drawn)	none
COC(=O)C[C@]1(C(=O)OC)CN(C#N)N(c2ccc(Cl)cc2)C12c1ccccc1-c1ccccc12	FMDV antiviral 4.5µM
CC1(O)/C=C\C=C(\CO)C2CC(C)(C)C2(O)CC1 (stereo not drawn)	none (no result: Sm TGR inh, RE007 growth inh, TbPYK inhibitor)
CCOC(=O)C1CCN(C(=O)CSCc2nc(-c3ccc(OCC)cc3)oc2C)CC1	FMDV antiviral inconclusive
CCc1cccc(NC(=O)Cn2ncc3c([nH]c4ccc(C)cc43)c2=O)c1	none (no result: RE007 growth inh)
Cc1onc(-c2c(F)cccc2Cl)c1C(=O)N1CCN(c2ncc(Br)cn2)CC1	FMDV antiviral 28.2µM
CCn1c(=O)c2cc(C(=O)NCc3cc(OC)ccc3OC)sc2c2ccccc21	none (no result: RE007 growth inh)
O=C(Nc1ccccc1)c1ccc(-c2ccccc2Cl)o1	none
Cc1ccc(C(=O)Nc2ccc3oc(-c4cccnc4)nc3c2)c(Cl)c1	none (no result: RE007 growth inh)
CCCCOC(=O)c1ccc(NC(=O)c2ccc3c(c2)CCN3S(C)(=O)=O)cc1	FMDV antiviral 35.5µM (no result: RE007 growth inh)
Cc1cc(C)c2oc(-c3ccc(C)c(NC(=S)NC(=O)/C=C/c4ccco4)c3)nc2c1	Sm TGR inh inconclusive
COC(=O)COc1ccc(/C=C2\C(=O)NC(=S)N(c3ccc(C)cc3)C2=O)cc1OC	Sm TGR inh 12.6µM, TbPYK inhibitor inconclusive
COc1ccccc1NC(=S)NC(=O)CCc1ccccc1	Sm TGR inh 4.5µM
CCC(C)(C)n1nnnc1CN1CCc2ccccc21	Sm TGR inh 7.08µM
CN(Cc1ccncn1)C(=O)CC1C(=O)NCCN1Cc1cccc(Oc2ccccc2)c1 (stereo not drawn)	Sm TGR inh 45µM
CC(/C=N/Nc1ccc2nncn2n1)=C\c1ccccc1	Sm TGR inh 45µM
Cc1cccc(NC(=O)CC2C(=O)OCCN2Cc2ccccc2)c1 (stereo not drawn)	none (no result: RE007 growth inh)
CS(=O)(=O)N1N=C(c2cccs2)CC1c1ccco1 (stereo not drawn)	Sm TGR inh 7.94µM
Cc1ccc2c(c1)c1c(c(=O)n(-c3ccccc3C)c(=O)n1Cc1ccccc1F)n2C	none (no result: RE007 growth inh)
O=C(O)Cn1cc(/C=C2\C(=O)NC(=O)N(Cc3ccco3)C2=O)c2ccccc21	Sm TGR inh 5.01µM
